# Assay outcomes deposited in PubChem BioAssay by several laboratories.
# Hsp70 activator – Hsp70 transcriptional activators, primary screen, cell-based, HeLa, Hsp70 promoter luciferase, luminescence, 10 µM; actives 0.04% (n = 200,000); AID 1203, 2008; activation, % at 10 µM; HeLa Hsp70 promoter luciferase reporter; scaled: vehicle 0, proteasome-inhibitor control 100%;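 active = activation above the mean across all tested compounds plus 3 SD, cutoff set per campaign, cut at about 5.5% in these data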;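 note: 100% = MG132 at 30 µM as the positive control and 0% = DMSO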
# S1P4 agonist – S1P4 receptor agonists, primary screen, cell-based; Sphingosine 1-phosphate receptor 4 (Homo sapiens), O95977; S1P4-expressing cell line, agonist reporter assay; activation, % at 4.98 µM; actives 0.35% (n = 220,000); in the data active = activation above about 11%;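 note: 0% = DMSO vehicle and 100% = reference agonist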
# Target sequence (O95977 whole entry, looked up): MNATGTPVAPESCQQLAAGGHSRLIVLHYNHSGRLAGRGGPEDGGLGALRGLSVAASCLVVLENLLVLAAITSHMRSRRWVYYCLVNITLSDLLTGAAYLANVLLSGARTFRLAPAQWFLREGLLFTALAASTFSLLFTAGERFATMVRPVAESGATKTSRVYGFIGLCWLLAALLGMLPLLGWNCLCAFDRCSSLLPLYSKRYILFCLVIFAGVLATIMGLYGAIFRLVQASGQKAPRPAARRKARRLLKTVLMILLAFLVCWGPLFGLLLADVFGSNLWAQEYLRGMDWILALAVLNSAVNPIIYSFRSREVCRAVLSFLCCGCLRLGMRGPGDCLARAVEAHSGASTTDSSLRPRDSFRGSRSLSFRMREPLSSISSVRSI
# TNF death inh – inhibitors of TNF-alpha triggered necroptosis, primary screen, cell-based, Jurkat FADD-/-, single concentration | activation (protection from cell death), % at 10 µM | actives 0.068% (n = 220,000) | Jurkat FADD-/- TNF necroptosis rescue, ATP luminescence, 24 h; 0 = TNF only, 100 = no-TNF cells;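 active = activation, meaning protection from cell death, of at least 50% relative to plate controls; inactive = activation below 50%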;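 note: necroptosis triggered by 40 ng/mL TNF-alpha added together with compound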
# S1P4 antagonist – S1P4 receptor antagonists, primary screen, cell-based | Sphingosine 1-phosphate receptor 4 (Homo sapiens), O95977 | S1P4-expressing cells, antagonist mode, reporter read-out | inhibition, % at 4.98 µM | actives 0.26% (n = 220,000); in the data active = inhibition above about 29%;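 note: 0% = wells stimulated with agonist and 100% = vehicle wells without agonist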
# HSV replic up – enhancers of HSV replication in host cells, fold increase, host cell viability. maximum fold increase. actives 0.005% (n = 220,000). HSV replication augmentation in cells; in the data active = maximum fold increase above about 1.5; tested in PC3 cells
# L929 necroptosis – inhibitors of zVAD-triggered necroptosis, primary screen, L929 cells; L929 zVAD necroptosis rescue, ATP luminescence, 24 h; with zVAD 60 µM; viability rescue, % at 10 µM; actives 0.38% (n = 220,000);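 active = activation, scaled between plate controls, above about 75%, limit read from the data; inactive = activation under that limit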;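 note: 0% = zVAD with DMSO and 100% = DMSO alone without zVAD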
# Hsp70 act DR – Hsp70 transcriptional activators, dose response, cell-based, HeLa, Hsp70 promoter luciferase, luminescence, triplicate. actives 10% (n = 70). calls only at 99 µM. HeLa hsp70.1pr-luc reporter. AID 1252, 2008. shares compounds with Hsp70 activator;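 active = over 50% activation at some tested dose; inactive = under 50% activation at every tested dose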
# zVAD death conf – inhibitors of zVAD-triggered necroptosis in L929, confirmation, L929 cells, duplicate runs; shares compounds with L929 necroptosis; L929 zVAD-induced necroptosis rescue, ATP luminescence, 24 h; activation (protection from necroptosis), % at 10 µM; actives 16% (n = 760);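 active = mean protection from necroptosis of at least 50% over duplicate tests; inactive = mean protection below 50%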;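 note: 0% = cells with zVAD alone and 100% = vehicle cells without zVAD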
# S1P4 antag cf – S1P4 receptor antagonists, human, confirmation, cell-based | shares compounds with S1P4 antagonist | S1P4-expressing cell line, antagonist mode, reporter read-out | inhibition, % at 4.98 µM | actives 71% (n = 520) | AID 1524, 2009; in the data active = inhibition above about 30%
# S1P1 antagonist – S1P1 receptor antagonists, human, counter-screen for S1P4 antagonist project, cell-based; cell-based S1P1 antagonist counterscreen, inhibition; inhibition, % at 4.98 µM; shares compounds with S1P4 antagonist; AID 1564, 2009; actives 37% (n = 520); in the data active = inhibition above about 40%;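 note: receptor stimulated with S1P near its EC80; 0% = agonist stimulated wells and 100% = vehicle only wells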
# An asterisk follows results filed as active; i = inactive; . = no result shown; + = active, no number. Compounds with a hit are over-represented: about 1% of the library has one in this group of screens.
SMILES,Hsp70 activator,S1P4 agonist,TNF death inh,S1P4 antagonist,HSV replic up,L929 necroptosis,Hsp70 act DR,zVAD death conf,others
O=C1C=CC(O)(c2cc(=O)c3c(O)cc(O)cc3o2)C=C1,25*,0,-15,20,i,125*,+,166*,
O=C(N/N=C/c1cc([N+](=O)[O-])ccc1O)c1cc(-c2ccccc2)nc2ccccc12,0,1,-9,-9,i,48,.,.,
COc1ccc(CCNC(=O)C2CCN(Cc3nc(-c4cccc(Cl)c4)oc3C)CC2)cc1OC,0,-2,-1,30*,.,-2,.,.,S1P4 antag cf=4;S1P1 antagonist=-10
Cc1ccc(S(=O)(=O)N2CCOCC2)c2nsnc12,0,0,0,-3,i,0,.,.,
COc1ccc(/C=N/Nc2ccccn2)cc1O,.,3,60*,-18,i,90*,.,64*,
O=C1c2cccc3c([N+](=O)[O-])ccc(c23)C(=O)N1CCc1ccccn1,.,-2,-24,-8,.,13,.,.,
O=C(N/N=C/c1cccs1)c1n[nH]c2c1CCC2,0,0,-6,-4,i,44,.,.,
N#CCc1ccc(NC(=O)/C=C/c2ccc([N+](=O)[O-])o2)cc1,2,0,-13,10,i,85*,.,0,
Cc1cccc(Nc2ncnc3c2cnn3C)c1,0,0,2,-25,i,62,.,.,
C(=N\Nc1nc2ccccc2[nH]1)/c1ccncc1,0,1,30,-4,i,78*,.,51*,
CNC(=O)c1nnsc1S(=O)(=O)c1ccc(Cl)cc1,0,-3,-19,61*,i,-1,.,.,S1P4 antag cf=103*;S1P1 antagonist=76*
O=c1c(Br)c(Br)cnn1-c1ccccc1,7.4*,-3,-15,112*,i,-3,i,.,S1P4 antag cf=121*;S1P1 antagonist=48*
Cc1cc(C(=O)Cn2ncc(Cl)c(Cl)c2=O)c(C)n1CC(F)(F)F,16*,-1,-15,90*,i,46,i,.,S1P4 antag cf=105*;S1P1 antagonist=65*
CCOC(=O)N1CCN(C(=O)c2ccc(Cl)nc2)CC1,.,1,1,3,i,0,.,.,
CC(C)(C)c1cc(NC(=O)Nc2ccc(Br)cc2Cl)no1,0,-1,2,0,i,76*,.,2,
CCn1c(NC(=O)c2cccs2)nc2ccccc21,0,2,28,8,i,81*,.,3,
O=C(/C=C\c1ccccc1OC(=O)c1ccccc1F)c1cc2ccccc2o1,0,3,-1,11,i,1,.,.,
CCCC(=O)N1CCN(c2ccc(NC(=O)c3ccc([N+](=O)[O-])o3)cc2)CC1,15*,-2,-6,78*,i,56,i,.,S1P4 antag cf=101*;S1P1 antagonist=84*
O=[N+]([O-])/C=C/c1c(OCc2ccccc2)ccc2ccccc12,1,2,-10,15,i,1,.,.,
CS(=O)(=O)c1ccc(C(=O)Nc2ccc(N3CCOCC3)cc2)c(Cl)c1,0,2,0,5,i,3,.,.,
Cc1ccc(S(=O)(=O)N2CCOCC2)cc1NC(=O)COC(=O)c1n[nH]c(=O)c2ccccc12,0,0,-1,1,i,3,.,.,
Cc1ccc(NC(=S)NC(NC(=O)c2ccccc2)C(Cl)(Cl)Cl)c(C)c1 (stereo not drawn),7.0*,-2,2,-13,i,0,i,.,
OC1(c2ccc(Cl)cc2)CN(c2ccccc2)C2=[N+]1CCS2 (stereo not drawn),0,1,2,-12,i,-1,.,.,
O=C1C2C3C=CC(C3)C2C(=O)N1Nc1c(Cl)cc(Cl)cc1Cl (stereo not drawn),0,-1,0,-9,i,-1,.,.,
CC(C)(C)c1ccc(NC(=O)Nc2ccc(OCC(=O)N3CCOCC3)cc2)cc1,0,0,2,-7,i,80*,.,40,
SMILES,Hsp70 activator,S1P4 agonist,TNF death inh,S1P4 antagonist,HSV replic up,L929 necroptosis,Hsp70 act DR,zVAD death conf,others
CC(C)(C)c1nc(NC(=O)Nc2ccccc2)sc1Br,0,0,-1,0,i,83*,.,3,
Cc1ccc(-c2nc(NC(=O)c3nn(C)cc3[N+](=O)[O-])sc2C)cc1C,14*,1,-13,87*,.,14,i,.,S1P4 antag cf=115*;S1P1 antagonist=-29
Cc1ccccc1Nc1nccc(N(C)C)c1C#N,0,0,0,1,i,-1,.,.,
O=C(CC(=O)NC1CCCCC1)N/N=C/c1ccccc1F,0,-2,1,-2,i,3,.,.,
COc1ccc(Nc2nnc(C)c3ccccc23)cc1C(N)=O,0,1,0,-17,i,3,.,.,
CCOC(=O)Nc1ccc2c(c1)ncn2C1CCCCC1,0,-1,1,-11,i,84*,.,17,
Brc1csc(/C=N/Nc2nc3ccccc3s2)c1,0,2,7,2,i,76*,.,2,
CC(C)(C)c1ccc(-n2nc(C#N)c(Cl)cc2=O)cc1,16*,-6,-17,110*,i,6,i,.,S1P4 antag cf=120*;S1P1 antagonist=49*
CC(C)N1CCc2c(sc(NC(=O)CCc3ccccc3)c2C(N)=O)C1,0,0,9,-6,i,1,.,.,
CCOc1ccc(/C=N/Nc2ccccn2)cc1,0,0,12,-2,i,78*,.,4,
NC(=O)c1snnc1-c1ccccc1,.,0,16,3,i,3,.,.,
O=C(Nc1ccc(-c2noc(COc3ccccc3Cl)n2)cc1)c1ccco1,0,1,-3,-5,i,98*,.,36,
CCOC(=O)C1(C/C(C)=N/NC(N)=O)CC(C)OC1=O (stereo not drawn),5.7*,1,0,-19,i,1,i,.,
